Data reported in PubChem BioAssay (EPA / NIEHS).
Records with an inconclusive call do not appear. The source made the active and inactive calls. Rule for the calls, unless noted: active = hit-call score of the fitted dose curve at least 0.9, where 1 is the maximum; inconclusive = response in the unintended direction; inactive = score below 0.9.

Legend:
[1] = ATG_GRE_CIS: Attagene CIS-FACTORIAL HepG2 Assay for human Glucocorticoid Response Elements (GRE) (AID 2282947; active = hit-call score of the fitted dose curve at least 0.9, where 1 is the maximum; inactive = score below 0.9); details: HepG2 GRE cis-reporter, Attagene multiplex mRNA; actives raise or lower the signal
Outline: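 Transiently transfected HepG2 cells carrying GRE cis-reporter units (endogenous TF activity) dosed 24 h; reporter mRNA quantified by RT-PCR, 6-FAM labelling, HpaI digestion and capillary electrophoresis. Bidirectional fit versus DMSO baseline.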

[2] = ATG_PBREM_CIS: Attagene CIS-FACTORIAL HepG2 Assay for human Phenobarbital-responsive Enhancer Module (PBREM) (AID 2282955; active = hit-call score of the fitted dose curve at least 0.9, where 1 is the maximum; inactive = score below 0.9); details: HepG2 PBREM cis-reporter, Attagene multiplexed transcription; actives raise or lower the signal
Outline: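 Multiplexed cis-reporter readout in human hepatoma HepG2 cells; PBREM-regulated transcript quantified after 24 h exposure by fluorescent RT-PCR fragment analysis. Signal changes up or down fitted relative to DMSO.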

[3] = molecular target: X-box-binding protein 1 (Homo sapiens) (UniProt P17861); experiment: ATG_Xbp1_CIS: Attagene CIS-FACTORIAL HepG2 Assay for human X-box Binding Protein 1 (XBP1) (AID 2282972; active = hit-call score of the fitted dose curve at least 0.9, where 1 is the maximum; inactive = score below 0.9); details: HepG2 XBP1 cis-element reporter, Attagene multiplex; actives raise or lower the signal
X-box-binding protein 1 (Homo sapiens), sequence (P17861 whole entry, looked up): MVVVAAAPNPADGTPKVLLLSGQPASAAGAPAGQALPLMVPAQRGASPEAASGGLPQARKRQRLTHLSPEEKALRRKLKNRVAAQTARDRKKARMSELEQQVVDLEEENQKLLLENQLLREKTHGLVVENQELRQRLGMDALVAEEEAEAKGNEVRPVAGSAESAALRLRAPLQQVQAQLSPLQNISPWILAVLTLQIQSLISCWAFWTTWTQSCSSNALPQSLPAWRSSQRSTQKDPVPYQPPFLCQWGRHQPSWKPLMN
Outline: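 HepG2 cells transiently transfected with cis-regulated multiple reporter transcription units; endogenous transcription factor activity measured 24 hours after chemical dosing. Reporter mRNA quantified by RT-PCR, 6-FAM primer extension, HpaI digestion and capillary electrophoresis; bidirectional fitting versus DMSO.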

[4] = ATG_GAL4_TRANS: Attagene TRANS-FACTORIAL HepG2 Assay for GAL4 (Internal Marker) (AID 2282976); details: HepG2 Attagene TRANS GAL4 internal marker reporter
Outline: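 First, HepG2 cells were transfected with reporter units under GAL4-UAS control. Next, they were treated with chemical for 24 h. Finally, RNA was reverse-transcribed, PCR-amplified, FAM-labelled and resolved by capillary electrophoresis, with induction scored against DMSO.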

[5] = molecular target: Hepatocyte nuclear factor 4-alpha (Homo sapiens) (UniProt P41235); experiment: ATG_HNF4a_TRANS: Attagene TRANS-FACTORIAL HepG2 Assay for human Hepatocyte Nuclear Factor 4 alpha (HNF4a) (AID 2282982); details: HepG2 HNF4a transactivation reporter, mRNA readout
Hepatocyte nuclear factor 4-alpha (Homo sapiens), sequence (P41235 whole entry, looked up, the tested form may be a part): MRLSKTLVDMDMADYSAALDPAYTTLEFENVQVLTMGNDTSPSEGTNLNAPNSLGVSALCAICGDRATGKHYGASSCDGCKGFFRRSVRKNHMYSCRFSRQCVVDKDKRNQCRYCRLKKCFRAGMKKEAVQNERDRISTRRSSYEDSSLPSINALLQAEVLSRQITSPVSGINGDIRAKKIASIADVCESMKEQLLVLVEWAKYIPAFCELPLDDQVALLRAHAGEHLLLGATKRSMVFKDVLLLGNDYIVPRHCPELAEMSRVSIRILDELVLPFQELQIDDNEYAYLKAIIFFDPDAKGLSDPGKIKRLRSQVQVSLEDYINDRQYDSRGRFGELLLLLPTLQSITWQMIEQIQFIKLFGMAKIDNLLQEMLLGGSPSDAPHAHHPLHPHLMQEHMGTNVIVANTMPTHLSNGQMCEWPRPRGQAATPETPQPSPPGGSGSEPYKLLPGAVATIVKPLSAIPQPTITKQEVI
Outline: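 HepG2 cells transiently transfected with HNF4a-Gal4 chimera and GAL4-UAS reporter units, dosed for 24 h. Reporter mRNA measured by RT-PCR, fluorescent primer extension and capillary electrophoresis; gain-of-signal fitted relative to DMSO.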

[6] = ATG_M_32_TRANS: Attagene TRANS-FACTORIAL HepG2 Assay for M32 Transcription Factor (Internal Marker) (AID 2282984); details: HepG2 Attagene TRANS M32 internal marker reporter;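 note: transcript level of a background control reporter unit measured by RT-PCR and capillary electrophoresis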
Outline: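 HepG2 cells transiently transfected with GAL4-UAS reporter units, dosed for 24 hours. Reporter mRNA quantified by RT-PCR, 6-FAM labelling, HpaI digestion and capillary electrophoresis; internal-marker signal fitted upward relative to DMSO.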

[7] = molecular target: Transcriptional activator Myb (Homo sapiens) (UniProt P10242); experiment: ATG_Myb_CIS: Attagene CIS-FACTORIAL HepG2 Assay for human Myeloblastosis (Myb) Proto-Oncogene Transcription Factor (AID 2282986; active = hit-call score of the fitted dose curve at least 0.9, where 1 is the maximum; inactive = score below 0.9); details: HepG2 Attagene CIS-FACTORIAL Myb reporter transcription; actives raise or lower the signal
Transcriptional activator Myb (Homo sapiens), sequence (P10242 whole entry, looked up): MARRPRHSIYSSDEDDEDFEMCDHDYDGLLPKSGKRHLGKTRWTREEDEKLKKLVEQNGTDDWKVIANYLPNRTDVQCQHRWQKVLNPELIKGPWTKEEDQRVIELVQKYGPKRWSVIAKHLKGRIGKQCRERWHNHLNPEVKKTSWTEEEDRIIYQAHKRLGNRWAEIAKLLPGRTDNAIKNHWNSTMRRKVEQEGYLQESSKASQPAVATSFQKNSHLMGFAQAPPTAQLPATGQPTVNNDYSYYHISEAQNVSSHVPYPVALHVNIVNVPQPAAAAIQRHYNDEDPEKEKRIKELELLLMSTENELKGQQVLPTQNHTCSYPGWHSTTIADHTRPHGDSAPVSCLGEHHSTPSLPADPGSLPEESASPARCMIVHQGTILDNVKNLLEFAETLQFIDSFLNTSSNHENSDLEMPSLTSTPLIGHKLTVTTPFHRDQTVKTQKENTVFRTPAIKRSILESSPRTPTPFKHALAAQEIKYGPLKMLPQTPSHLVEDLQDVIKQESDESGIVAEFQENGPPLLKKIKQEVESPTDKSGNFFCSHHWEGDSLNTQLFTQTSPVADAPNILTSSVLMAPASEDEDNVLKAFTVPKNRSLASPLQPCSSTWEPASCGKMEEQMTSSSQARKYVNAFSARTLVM
Outline: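 Using HepG2 liver cells bearing transiently transfected cis-promoter reporter constructs, the assay measures induction or loss of reporter mRNA after 24 hours of dosing. Detection used fluorescently labeled RT-PCR products separated by capillary electrophoresis.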

[8] = molecular target: Nuclear respiratory factor 1 (Homo sapiens) (UniProt Q16656); experiment: ATG_NRF1_CIS: Attagene CIS-FACTORIAL HepG2 Assay for human Nuclear Respiratory Factor 1 (NRF1) Orphan Gene (AID 2282987; active = hit-call score of the fitted dose curve at least 0.9, where 1 is the maximum; inactive = score below 0.9); details: HepG2 NRF1 cis-element reporter, Attagene multiplex; actives raise or lower the signal
Nuclear respiratory factor 1 (Homo sapiens), sequence (Q16656 whole entry, looked up): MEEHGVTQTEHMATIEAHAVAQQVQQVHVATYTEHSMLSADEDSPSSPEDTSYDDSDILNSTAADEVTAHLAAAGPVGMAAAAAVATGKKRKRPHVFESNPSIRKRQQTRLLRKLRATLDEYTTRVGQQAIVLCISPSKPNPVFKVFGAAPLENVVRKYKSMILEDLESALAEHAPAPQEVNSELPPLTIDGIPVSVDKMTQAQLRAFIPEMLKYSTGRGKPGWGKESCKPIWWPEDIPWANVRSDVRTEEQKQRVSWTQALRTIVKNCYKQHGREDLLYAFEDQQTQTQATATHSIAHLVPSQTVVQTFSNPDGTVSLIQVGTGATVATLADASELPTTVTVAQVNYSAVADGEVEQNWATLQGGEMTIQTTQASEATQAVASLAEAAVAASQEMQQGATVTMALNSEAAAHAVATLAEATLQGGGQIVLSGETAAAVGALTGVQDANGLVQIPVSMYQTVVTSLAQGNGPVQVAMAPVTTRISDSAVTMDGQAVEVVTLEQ
Outline: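 Reporter mRNA induction or loss in HepG2 cells after 24 h dosing; cis-regulated reporter constructs report endogenous transcription-factor activity. Quantified by RT-PCR/capillary electrophoresis fluorescence, DMSO-referenced.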

[9] = ATG_NF_kB_CIS: Attagene CIS-FACTORIAL HepG2 Assay for human Nuclear Factor Kappa B (NF-kB) (AID 2282991; active = hit-call score of the fitted dose curve at least 0.9, where 1 is the maximum; inactive = score below 0.9); details: HepG2 Attagene cis-factorial NF-kB reporter mRNA; actives raise or lower the signal
Outline: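 DMSO served as negative control and baseline for bidirectional curve fitting. Transiently transfected HepG2 cells were dosed for 24 h, then reporter transcripts were measured by RT-PCR with capillary electrophoresis detection.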

[10] = ATG_GLI_CIS: Attagene CIS-FACTORIAL HepG2 Assay for human Zinc Finger Protein GLI1 (AID 2282945; active = hit-call score of the fitted dose curve at least 0.9, where 1 is the maximum; inactive = score below 0.9); details: HepG2, Attagene cis-factorial reporter mRNA, GLI element; actives raise or lower the signal
Outline: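 Transiently transfected HepG2 cells report endogenous transcription factor activity via cis-element-driven reporter units. After 24 h compound exposure, reporter mRNA was measured by RT-PCR with capillary electrophoresis; bidirectional fitting against DMSO baseline.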

[11] = ATG_TCF_b_cat_CIS: Attagene CIS-FACTORIAL HepG2 Assay for human T-Cell-Factor with beta-catenin (TCF/b-cat) (AID 2282965; active = hit-call score of the fitted dose curve at least 0.9, where 1 is the maximum; inactive = score below 0.9); details: HepG2 TCF/beta-catenin cis-reporter transcription, actives raise or lower the signal
Outline: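 HepG2 cells transiently transfected with cis-promoter-driven multiplexed reporter units; reporter mRNA measured 24 h after dosing by RT-PCR, FAM labelling, HpaI digestion and capillary electrophoresis. Bidirectional fitting relative to DMSO baseline.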

[12] = ATG_Oct_MLP_CIS: Attagene CIS-FACTORIAL HepG2 Assay for human Octamer-Binding Transcription Factor (Oct) (AID 2282993; active = hit-call score of the fitted dose curve at least 0.9, where 1 is the maximum; inactive = score below 0.9); details: HepG2 Attagene cis-factorial Oct reporter, mRNA; actives raise or lower the signal
Outline: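 After 24 h compound exposure, transfected HepG2 cells were lysed for total RNA; reporter-specific cDNA was PCR-amplified, fluorescently labelled and sized by capillary electrophoresis. Bidirectional curve fitting used DMSO as baseline.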

[13] = molecular target: human Retinoid X Receptor beta (RXRb), RXRB (gene 6257) (UniProt P28702); experiment: ATG_RXRb_TRANS: Attagene TRANS-FACTORIAL HepG2 Assay for human Retinoid X Receptor beta (RXRb) (AID 2283013)
human Retinoid X Receptor beta (RXRb), RXRB (gene 6257), sequence (P28702 whole entry, looked up, the tested form may be a part): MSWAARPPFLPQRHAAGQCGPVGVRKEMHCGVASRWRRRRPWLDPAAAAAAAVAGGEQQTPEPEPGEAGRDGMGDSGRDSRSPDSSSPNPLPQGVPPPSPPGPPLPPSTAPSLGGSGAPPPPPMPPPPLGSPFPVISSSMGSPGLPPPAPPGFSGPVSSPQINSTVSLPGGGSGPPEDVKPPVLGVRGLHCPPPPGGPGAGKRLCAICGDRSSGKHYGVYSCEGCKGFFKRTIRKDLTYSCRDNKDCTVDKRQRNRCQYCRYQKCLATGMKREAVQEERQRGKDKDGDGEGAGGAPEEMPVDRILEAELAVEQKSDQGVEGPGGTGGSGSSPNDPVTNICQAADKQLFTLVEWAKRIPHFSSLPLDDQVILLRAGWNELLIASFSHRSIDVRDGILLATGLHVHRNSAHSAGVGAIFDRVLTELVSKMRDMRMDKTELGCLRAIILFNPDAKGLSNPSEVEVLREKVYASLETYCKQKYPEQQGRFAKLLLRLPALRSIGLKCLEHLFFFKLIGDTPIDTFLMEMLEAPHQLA
Outline: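 Transfect HepG2 with GAL4-UAS multi-reporter constructs (chimeric NR-Gal4, TRANS format); dose compound 24 h; isolate RNA, RT-PCR, FAM primer extension, HpaI digest; quantify by capillary electrophoresis; positive direction vs DMSO.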

[14] = TOX21_p53_BLA_p2_viability: Viability Assessment in the Tox21 HCT-116 p53 Agonism Beta-lactamase Assay, Phase 2 (AID 2283591);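 note: compound exposure lasted 16 h at 37 °C; actives lower the ATP signal meaning cytotoxicity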
Outline: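 HCT116 p53-bla cells, 4000/well, dosed after 5 h plating (217-fold dilution of DMSO stocks) and incubated 16 h at 37C. Viability taken as cellular ATP by CellTiter-Glo luminescence after 30 min RT; signal loss marks cytotoxicity.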

[15] = molecular target: Cellular tumor antigen p53 (Homo sapiens) (UniProt P04637); experiment: TOX21_p53_BLA_p2_ratio: Tox21 HCT-116 p53 Agonism Beta-lactamase Assay, Ratio, Phase 2 (AID 2283592)
Cellular tumor antigen p53 (Homo sapiens), sequence (P04637 whole entry, looked up): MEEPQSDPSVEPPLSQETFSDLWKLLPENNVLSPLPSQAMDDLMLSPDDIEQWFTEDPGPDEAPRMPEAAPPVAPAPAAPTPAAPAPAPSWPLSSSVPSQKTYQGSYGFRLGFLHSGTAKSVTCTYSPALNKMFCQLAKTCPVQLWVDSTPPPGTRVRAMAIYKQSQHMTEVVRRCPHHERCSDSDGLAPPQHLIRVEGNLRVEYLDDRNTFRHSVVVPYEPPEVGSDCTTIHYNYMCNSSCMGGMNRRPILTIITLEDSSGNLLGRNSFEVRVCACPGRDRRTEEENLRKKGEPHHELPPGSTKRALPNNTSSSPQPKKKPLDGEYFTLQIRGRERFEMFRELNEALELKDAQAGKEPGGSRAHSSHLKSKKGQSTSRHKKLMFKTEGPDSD
Outline: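 HCT116 p53-bla; 4000 cells/well; 5 h pre-incubation; cpd in DMSO, 217-fold dilution; 16 h 37C/5% CO2; CCF4-AM 2 h RT; Ex 405, Em 460/530 ratio; DMSO = baseline; positive fitting direction.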

[16] = molecular target: Cellular tumor antigen p53 (Homo sapiens) (UniProt P04637); experiment: TOX21_p53_BLA_p3_ratio: Tox21 HCT-116 p53 Agonism Beta-lactamase Assay, Ratio, Phase 3 (AID 2283596)
Outline: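 HCT116 p53-bla cells (4000/well) given compound in DMSO (217-fold dilution) after 5 h, incubated 16 h at 37C. CCF4-AM substrate 2 h at room temperature; 460/530 nm emission ratio, gain fitted against DMSO.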

[17] = TOX21_p53_BLA_p5_viability: Viability Assessment in the Tox21 HCT-116 p53 Agonism Beta-lactamase Assay, Phase 5 (AID 2283600)
Outline: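 4000 cells/well; 5 h pre-incubation; DMSO compounds pin-transferred, 217-fold dilution; 16 h, 37C/5% CO2; CCF4-AM 2 h RT; CellTiter-Glo 30 min RT; luminescence.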

[18] = molecular target: Cellular tumor antigen p53 (Homo sapiens) (UniProt P04637); experiment: TOX21_p53_BLA_p4_ratio: Tox21 HCT-116 p53 Agonism Beta-lactamase Assay, Ratio, Phase 4 (AID 2283601)
Outline: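 HCT-116 p53 beta-lactamase reporter cells (4000/well) preincubated 5 h, then compound (217-fold dilution of DMSO stock) for 16 h at 37C. CCF4-AM substrate added 2 h at room temperature; 460/530 nm emission ratio fitted upward versus DMSO.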

[19] = molecular target: Retinoic acid receptor alpha (Homo sapiens) (UniProt P10276); experiment: ATG_DR5_RAR_CIS: Attagene CIS-FACTORIAL HepG2 Assay for human Retinoic Acid Receptor Alpha (RARE), DR5 submotif (AID 2282934; active = hit-call score of the fitted dose curve at least 0.9, where 1 is the maximum; inactive = score below 0.9;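 for AC50: reporter responds to endogenous RAR alpha beta and gamma in HepG2 not RARA alone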); details: HepG2 Attagene cis-factorial RARE DR5 reporter, mRNA; actives raise or lower the signal
Retinoic acid receptor alpha (Homo sapiens), sequence (P10276 whole entry, looked up): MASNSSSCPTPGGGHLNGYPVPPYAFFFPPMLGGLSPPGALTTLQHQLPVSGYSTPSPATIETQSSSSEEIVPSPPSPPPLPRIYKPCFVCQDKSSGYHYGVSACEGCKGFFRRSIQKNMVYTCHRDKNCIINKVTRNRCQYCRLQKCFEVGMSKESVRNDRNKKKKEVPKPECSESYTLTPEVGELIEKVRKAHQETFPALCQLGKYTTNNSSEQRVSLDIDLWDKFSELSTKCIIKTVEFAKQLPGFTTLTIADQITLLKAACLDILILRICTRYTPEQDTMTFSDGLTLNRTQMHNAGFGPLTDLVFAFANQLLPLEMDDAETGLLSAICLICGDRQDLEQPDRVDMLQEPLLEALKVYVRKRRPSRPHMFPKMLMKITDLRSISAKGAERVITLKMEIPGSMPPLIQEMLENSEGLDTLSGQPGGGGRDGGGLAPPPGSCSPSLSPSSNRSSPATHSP
Outline: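 HepG2 cells transiently transfected with multiplexed reporter units; DR5 cis-element drives reporter through endogenous transcription factors. After 24 h dosing, reporter mRNA quantified by RT-PCR, fluorescent labeling, HpaI digestion and capillary electrophoresis; bidirectional fitting versus DMSO.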

[20] = molecular target: Cellular tumor antigen p53 (Homo sapiens) (UniProt P04637); experiment: TOX21_p53_BLA_p5_ratio: Tox21 HCT-116 p53 Agonism Beta-lactamase Assay, Ratio, Phase 5 (AID 2283599)
Outline: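 HCT-116 p53-bla cells (4000/well) plated 5 h, dosed with compound (217-fold DMSO dilution) for 16 h at 37 C; CCF4-AM substrate 2 h at room temperature. Activity is the 460/530 nm emission ratio (405 nm excitation), fitted in gain-of-signal direction versus DMSO.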

Measured: AC50

O=C(O)/C=C\C(=O)O
inactive: [1] | [2] | [3] | [4] | [5] | [6] | [7] | [8] | [9]

C[C@H]1C[C@H]2[C@@H]3CCC4=CC(=O)C=C[C@]4(C)[C@@]3(F)[C@@H](O)C[C@]2(C)[C@@]1(O)C(=O)CO
active: [11] 150 µM | [3] 158 µM | [7] 180 µM
not listed: [1] | [4] | [5] | [6] | [8] | [19] | [20]
inactive: all other assays above

C/C=C(\C)C(=O)OCC/C=C\CC
not listed: [5] | [8] | [10] | [20]
inactive: all other assays above

CCC(=O)OCc1ccc(OC)cc1
not listed: [10] | [17]
inactive: all other assays above

CNC(=C[N+](=O)[O-])NCCSCc1csc(CN(C)C)n1
not listed: [10] | [14] | [18] | [19]
inactive: all other assays above

CN(C)Cc1cc(C(C)(C)C)c(O)c(C(C)(C)C)c1
inactive: [19] | [10] | [1] | [11] | [3] | [6] | [12] | [14] | [16] | [17]
active: [13] 1.67 µM

NC(N)=Nc1nc(CSCCC(N)=NS(N)(=O)=O)cs1
not listed: [2] | [5] | [7] | [9] | [11] | [12]
inactive: all other assays above

O=C(OCc1ccccc1)c1ccccc1
not listed: [11] | [14] | [15] | [16] | [17] | [18] | [20]
inactive: all other assays above

O=C(C(=O)c1ccccc1)c1ccccc1
not listed: [3] | [4] | [8] | [13] | [14] | [17] | [19] | [20]
inactive: all other assays above

O=C(CC(C(=O)OC1CCCCC1)S(=O)(=O)O)OC1CCCCC1 (stereo unspecified)
not listed: [11] | [12]
inactive: all other assays above

OCCOCCOCCOCCOCCO
not listed: [1] | [2] | [3] | [5] | [9] | [10] | [12] | [13]
inactive: all other assays above

Cc1cc2nc3c(=O)[nH]c(=O)nc-3n(C[C@H](O)[C@H](O)[C@H](O)CO)c2cc1C
not listed: [6] | [10] | [13] | [20]
inactive: all other assays above

Clc1ccc(Sc2cc(Cl)c(Cl)cc2Cl)cc1
active: [13] 7.54 µM
not listed: [4] | [6] | [8] | [9] | [14] | [20]
inactive: all other assays above

Cc1cc(O)cc(C)c1Cl
active: [19] 79.6 µM | [13] 48.8 µM
inactive: [1] | [11] | [3] | [4] | [6] | [8] | [9]

COC(=O)c1ccccc1
not listed: [1] | [2] | [3] | [13] | [19]
inactive: all other assays above

Oc1ccc(Cl)cc1C1CCCC1
active: [10] 43.1 µM | [3] 43.1 µM | [8] 44.1 µM | [13] 3.12 µM | [18] 55.6 µM
not listed: [1] | [4] | [7] | [11] | [12]
inactive: all other assays above
